Source: PubChem BioAssay (Tox21)
Records with an inconclusive call do not appear. The source made the active and inactive calls. Unless noted, the call rests on the fitted dose curve; in most records, active means well fitted curve in the direction sought with a large enough effect in the repeat runs; inconclusive means weak or mixed curves; inactive means no such curve, though single readings can be large; an effect the other way counts as inactive or inconclusive.

Assays:
[1] = qHTS RealTime-Glo MT Cell Viability Assay in HepG2 cells - 32 hour (AID 1224877); further: nearly all actives have a fitted effect of over 55% in size
How it was run: (§1)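 qHTS, HepG2, 600 cells/well, RealTime-Glo (NanoLuc + prosubstrate) added with cells; 5 h preincubation; DMSO compound addition; 37 C; luminescence at 0/8/16/24/32/40 h.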

[2] = A CellTox Green Cytotoxicity Assay to monitor cytotoxicity in HepG2 cells - 24 hour (AID 1224878); further: nearly all actives have a fitted effect of over 45% in size
How it was run: (§2)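 Continuous culture of HepG2 cells with a membrane-impermeant DNA dye; rising fluorescence marks dead cells. Compound exposure lasted up to 40 h at 37 C, with reads every 8 h from 0 h.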

[3] = A CellTox Green Cytotoxicity Assay to monitor cytotoxicity in HepG2 cells - 40 hour (AID 1224879); further: nearly all actives have a fitted effect of over 40% in size
How it was run: as §2

[4] = qHTS RealTime-Glo MT Cell Viability Assay in HEK293 cells - 0 hour (AID 1224880); further: top concentration of the series differs between compounds; nearly all actives have a fitted effect of over 45% in size
How it was run: (§3)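 qHTS format; HEK293 cells with NanoLuc/prosubstrate reagent, 37 C/5% CO2 for 5 h pre-dosing; compounds 23 nL in DMSO; luminescence at each time point reflects viable cells.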

[5] = A CellTox Green Cytotoxicity Assay to monitor cytotoxicity in HEK293 cells - 32 hour (AID 1224881); further: nearly all actives have a fitted effect of over 40% in size
How it was run: (§4)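 Each value comes from one timepoint of a single continuous run in which HEK293 cells with CellTox Green were exposed to compound for up to 40 h at 37 C, dye fluorescence rising with cell death.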

[6] = A CellTox Green Cytotoxicity Assay to monitor cytotoxicity in HepG2 cells - 0 hour (AID 1224882); further: nearly all actives have a fitted effect of over 35% in size
How it was run: as §2

[7] = A CellTox Green Cytotoxicity Assay to monitor cytotoxicity in HepG2 cells - 32 hour (AID 1224883); further: nearly all actives have a fitted effect of over 50% in size
How it was run: as §2

[8] = qHTS RealTime-Glo MT Cell Viability Assay in HepG2 cells - 16 hour (AID 1224885); further: nearly all actives have a fitted effect of over 50% in size
How it was run: as §1

[9] = qHTS RealTime-Glo MT Cell Viability Assay in HEK293 cells - 24 hour (AID 1224886); further: top concentration of the series differs between compounds; nearly all actives have a fitted effect of over 50% in size
How it was run: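 Assay medium contained NanoLuc luciferase plus cell-permeant prosubstrate, added with HEK293 cells at 600 cells/well. After 5 h at 37 C/5% CO2 compounds were added; plates stayed at 37 C for 40 h with serial luminescence reads.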

[10] = qHTS RealTime-Glo MT Cell Viability Assay in HEK293 cells - 8 hour (AID 1224887); further: top concentration of the series differs between compounds; nearly all actives have a fitted effect of over 50% in size
How it was run: as §3

[11] = A CellTox Green Cytotoxicity Assay to monitor cytotoxicity in HEK293 cells - 16 hour (AID 1224888); further: nearly all actives have a fitted effect of over 35% in size
How it was run: as §4

[12] = qHTS RealTime-Glo MT Cell Viability Assay in HepG2 cells - 0 hour (AID 1224889); further: nearly all actives have a fitted effect of over 50% in size
How it was run: as §1

[13] = A CellTox Green Cytotoxicity Assay to monitor cytotoxicity in HepG2 cells - 8 hour (AID 1224890); further: nearly all actives have a fitted effect of over 45% in size
How it was run: as §2

[14] = qHTS assay to identify small molecule antagonists of the estrogen receptor alpha (ER-alpha) signaling pathway using the BG1 cell line in the presence of 0.1 nM 17-beta-estradiol - cell viability counter screen (AID 1259241); further: nearly all actives have a fitted effect of over 40% in size
How it was run: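 Following 5 days in phenol red-free medium with charcoal-stripped serum, VM7Luc4E2 cells received test compounds alongside 0.1 nM 17beta-estradiol (final) at 37C for 22 hr. Live cells were then quantified via protease-substrate fluorescence.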

[15] = qHTS assay to identify small molecule antagonists of the androgen receptor (AR) signaling pathway using the MDA cell line in the presence of 0.5 nM R1881 - cell viability counter screen (AID 1259242); further: nearly all actives have a fitted effect of over 45% in size
How it was run: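 Fluorescence from CellTiter-Fluor, which reports protease activity of live cells, was read 30 min after reagent addition to MDA-kb2 cells that had been incubated 16 hr with compound and 0.5 nM R1881.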

[16] = target: Androgen receptor (Homo sapiens) (UniProt P10275); experiment: qHTS assay to identify small molecule antagonists of the androgen receptor (AR) signaling pathway using the MDA cell line in the presence of 0.5 nM R1881 (AID 1259243); further: nearly all actives have a fitted effect of over 50% in size
How it was run: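 Inhibition of R1881 (0.5 nM final) induced reporter signal was measured in human MDA-kb2 cells; note the MMTV promoter also responds to GR. Exposure lasted 16 hr at 37C.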

[17] = qHTS assay to identify small molecule phospholipidosis (PLD) inducers (AID 1259344; active means well fitted curve in the direction sought with a large enough effect; an effect the other way counts as inactive or inconclusive)
How it was run: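 Fluorescent phospholipid staining (LipidTOX Red) measured by automated microscopy in fixed HepG2 cells after 24 h treatment; nuclei counterstained with Hoechst 33342; amiodarone as reference inducer.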

[18] = qHTS assay to identify small molecule HDAC inhibitors (AID 1259364)
How it was run: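 Endogenous HDAC class I/II activity was measured in wild-type HCT-116 cells by HDAC-Glo luminescence after 2 h compound treatment.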

[19] = A CellTox Green Cytotoxicity Assay to monitor cytotoxicity in HEK293 cells - 8 hour (AID 1224884); further: nearly all actives have a fitted effect of over 35% in size
How it was run: as §4

[20] = target: Estrogen receptor (Homo sapiens) (UniProt P03372); experiment: qHTS assay to identify small molecule antagonists of the estrogen receptor alpha (ER-alpha) signaling pathway using the BG1 cell line in the presence of 0.1 nM 17-beta-estradiol (AID 1259244); further: nearly all actives have a fitted effect of over 50% in size
How it was run: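 Quantitative high-throughput screen in VM7Luc4E2 cells: compound plus 0.1 nM E2 (final), 22 h, 37C, 5% CO2; ONE-Glo added, 30 min room temperature, luminescence measured.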
On the % scale 0 is the no-effect control and ±100 the full control effect.

Chain of Androgen receptor (Homo sapiens) (P10275 whole entry, looked up): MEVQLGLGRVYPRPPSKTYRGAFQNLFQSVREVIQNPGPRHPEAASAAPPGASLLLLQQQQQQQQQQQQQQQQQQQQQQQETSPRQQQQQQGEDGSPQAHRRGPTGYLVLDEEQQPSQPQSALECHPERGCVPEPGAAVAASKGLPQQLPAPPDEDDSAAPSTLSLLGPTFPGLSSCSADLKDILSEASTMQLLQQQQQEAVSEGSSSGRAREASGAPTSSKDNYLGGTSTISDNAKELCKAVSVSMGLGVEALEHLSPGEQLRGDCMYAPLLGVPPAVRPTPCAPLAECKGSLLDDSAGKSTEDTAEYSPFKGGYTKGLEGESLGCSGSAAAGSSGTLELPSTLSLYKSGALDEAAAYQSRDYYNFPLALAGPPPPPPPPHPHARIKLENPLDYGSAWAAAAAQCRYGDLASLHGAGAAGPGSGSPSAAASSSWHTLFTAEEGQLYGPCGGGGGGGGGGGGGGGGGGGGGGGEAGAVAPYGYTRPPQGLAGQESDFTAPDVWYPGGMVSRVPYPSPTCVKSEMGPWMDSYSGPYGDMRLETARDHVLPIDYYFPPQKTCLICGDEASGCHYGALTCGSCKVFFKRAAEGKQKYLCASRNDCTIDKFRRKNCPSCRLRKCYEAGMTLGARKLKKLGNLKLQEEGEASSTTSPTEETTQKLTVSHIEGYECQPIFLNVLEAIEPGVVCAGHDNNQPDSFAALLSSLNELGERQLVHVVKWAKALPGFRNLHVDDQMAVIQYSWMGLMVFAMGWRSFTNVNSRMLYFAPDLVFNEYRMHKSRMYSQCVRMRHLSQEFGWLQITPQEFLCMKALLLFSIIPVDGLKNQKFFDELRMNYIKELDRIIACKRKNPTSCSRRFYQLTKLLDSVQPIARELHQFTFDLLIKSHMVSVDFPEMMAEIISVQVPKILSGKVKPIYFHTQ
Chain of Estrogen receptor (Homo sapiens) (P03372 whole entry, looked up): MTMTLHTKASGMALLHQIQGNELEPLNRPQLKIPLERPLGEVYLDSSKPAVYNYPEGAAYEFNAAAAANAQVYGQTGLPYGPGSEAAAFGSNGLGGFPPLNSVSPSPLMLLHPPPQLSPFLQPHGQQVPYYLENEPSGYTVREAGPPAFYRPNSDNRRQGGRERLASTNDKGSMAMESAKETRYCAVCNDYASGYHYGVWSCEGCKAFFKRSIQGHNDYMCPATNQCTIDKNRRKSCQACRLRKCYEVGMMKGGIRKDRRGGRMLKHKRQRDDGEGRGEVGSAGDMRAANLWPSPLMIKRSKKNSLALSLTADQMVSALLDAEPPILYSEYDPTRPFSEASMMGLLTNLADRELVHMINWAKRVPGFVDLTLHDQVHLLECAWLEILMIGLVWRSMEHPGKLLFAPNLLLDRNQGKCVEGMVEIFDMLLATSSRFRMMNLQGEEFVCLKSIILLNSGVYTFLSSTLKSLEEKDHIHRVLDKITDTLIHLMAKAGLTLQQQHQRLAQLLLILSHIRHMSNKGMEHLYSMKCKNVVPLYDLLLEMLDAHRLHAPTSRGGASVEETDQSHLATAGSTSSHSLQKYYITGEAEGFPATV

CC(C)(C)NCC(O)COc1cccc2c1CCC(=O)N2 (centres undefined)
inactive: outcome [1] | Potency [2] | Potency [3] | Potency [4] | Potency [5] | Potency [6] | Potency [7] | outcome [8] | outcome [9] | outcome [10] | Potency [11] | Potency [12] | Potency [13] | outcome [14] | outcome [15] | Potency [16] | Potency [17] | Potency [18]

Cc1nnc(C(=O)NC(C)(C)c2nc(C(=O)NCc3ccc(F)cc3)c(O)c(=O)n2C)o1
inactive: outcome [1] | Potency [2] | Potency [3] | Potency [4] | Potency [5] | Potency [6] | Potency [7] | Potency [19] | outcome [8] | outcome [10] | Potency [11] | Potency [12] | Potency [13] | outcome [14] | outcome [15] | Potency [17] | Potency [18]

Nc1cc(S(=O)(=O)O)ccc1O
inactive: outcome [1] | Potency [2] | Potency [3] | Potency [4] | Potency [5] | Potency [6] | Potency [7] | outcome [8] | outcome [9] | outcome [10] | Potency [11] | Potency [12] | Potency [13] | outcome [14] | outcome [15] | Potency [16] | outcome [20] | Potency [18]

C[C@@H]1NC(=O)[C@@H](N)CNC(=O)[C@H](C2CCNC(N)=N2)NC(=O)/C(=C/NC(N)=O)NC(=O)[C@H](CNC(=O)C[C@@H](N)CCCN)NC1=O (some centres undefined)
inactive: activity change, negative = cytotoxic [1] 3.72% [at 0.29 µM] | cytotoxicity [2] -1.91% [at 0.29 µM] | cytotoxicity increase [3] -3.78% [at 0.29 µM] | activity change, negative = cytotoxicity [4] -3.01% [at 0.29 µM] | cytotoxicity increase [5] 19.4% [at 0.29 µM] | cytotoxicity [6] -4.92% [at 0.29 µM] | cytotoxicity increase [7] -3.17% [at 0.29 µM] | cytotoxicity increase [19] 6.36% [at 0.29 µM] | activity change, negative = cytotoxic [8] 5.82% [at 0.29 µM] | activity change, negative = cytotoxicity [10] 0.186% [at 0.29 µM] | activity change [11] 17.5% [at 0.29 µM, hits give high values] | activity change, negative = cytotoxicity [12] 5.25% [at 0.29 µM] | cytotoxicity increase [13] -1.65% [at 0.29 µM] | activity change, negative = cytotoxicity [14] 6.75% [at 0.349 µM] | viability change, negative = cytotoxic [15] 2.87% [at 0.349 µM] | activity change, negative = inhibition [20] 11.8% [at 0.349 µM] | Potency [17] | activity change, negative = inhibition [18] -0.0991% [at 0.349 µM]

CC(=O)c1ccc2ccc3ccccc3c2c1
inactive: outcome [1] | Potency [2] | Potency [3] | Potency [4] | Potency [5] | Potency [6] | Potency [7] | Potency [19] | outcome [8] | Potency [11] | Potency [12] | Potency [13] | outcome [14] | outcome [20] | Potency [18]

O=S(=O)(O)CC(O)CCl (centres undefined)
inactive: outcome [1] | Potency [2] | Potency [3] | Potency [4] | Potency [5] | Potency [6] | Potency [7] | Potency [19] | outcome [8] | outcome [10] | Potency [11] | Potency [12] | Potency [13] | outcome [14] | outcome [15] | outcome [20] | Potency [18]

CCCC(C)C(O)CC (centres undefined)
inactive: outcome [1] | Potency [2] | Potency [3] | Potency [4] | Potency [5] | Potency [6] | Potency [7] | outcome [8] | outcome [9] | outcome [10] | Potency [11] | Potency [12] | Potency [13] | outcome [14] | outcome [15]

CCCCC(O)/C=C(C)/C=C/C=C/C(=O)N1CCCC1=O (centres undefined)
inactive: outcome [1] | Potency [2] | Potency [3] | Potency [4] | Potency [5] | Potency [6] | Potency [7] | Potency [19] | outcome [8] | Potency [11] | Potency [12] | Potency [13] | outcome [14] | outcome [15] | outcome [20] | Potency [18]

CC(=O)Nc1ccc(OCCOCCOc2ccc(NC(C)=O)cc2)cc1
inactive: outcome [1] | Potency [2] | Potency [3] | Potency [4] | Potency [5] | Potency [6] | Potency [7] | Potency [19] | outcome [8] | outcome [10] | Potency [11] | Potency [12] | Potency [13] | outcome [15] | outcome [20] | Potency [17] | Potency [18]

CCCCCCCCCCCCCCCCN(C)C
inactive: activity change, negative = cytotoxic [1] -0.525% [at 6.97 µM] | cytotoxicity [2] 1.92% [at 6.97 µM] | cytotoxicity increase [3] 0.0455% [at 6.97 µM] | activity change, negative = cytotoxicity [4] 2.86% [at 6.97 µM] | cytotoxicity increase [5] 3.45% [at 6.97 µM] | cytotoxicity [6] 2.28% [at 6.97 µM] | cytotoxicity increase [7] 1.06% [at 6.97 µM] | cytotoxicity increase [19] -0.796% [at 6.97 µM] | activity change, negative = cytotoxic [8] 0.191% [at 6.97 µM] | activity change [11] 0.327% [at 6.97 µM, hits give high values] | activity change, negative = cytotoxicity [12] 4.22% [at 6.97 µM] | cytotoxicity increase [13] 2.33% [at 6.97 µM] | activity change, negative = cytotoxicity [14] 8.65% [at 8.39 µM] | viability change, negative = cytotoxic [15] 0.99% [at 8.39 µM] | activity, negative = inhibition [16] 15.5% [at 8.39 µM] | activity change, negative = inhibition [20] 15.1% [at 8.39 µM] | activity change, negative = inhibition [18] 2.04% [at 8.39 µM]

C=CCn1cc[n+](C)c1
inactive: outcome [1] | Potency [2] | Potency [3] | Potency [4] | Potency [5] | Potency [6] | Potency [7] | Potency [19] | outcome [8] | outcome [10] | Potency [11] | Potency [12] | Potency [13] | outcome [14] | outcome [20] | Potency [18]

C[C@@H]1CCC[C@H](C)N1CCCC(O)(c1ccccc1)c1ccccn1 (some centres undefined)
inactive: outcome [1] | Potency [2] | Potency [3] | Potency [4] | Potency [5] | Potency [6] | Potency [7] | Potency [19] | outcome [8] | Potency [11] | Potency [12] | Potency [13] | outcome [14] | outcome [15] | Potency [16] | outcome [20] | Potency [18]

CCC(C)(C)C
inactive: outcome [1] | Potency [2] | Potency [3] | Potency [4] | Potency [5] | Potency [6] | Potency [7] | Potency [19] | outcome [8] | outcome [9] | Potency [11] | Potency [12] | Potency [13] | outcome [20]

CCOC(=O)[C@H](CCc1ccccc1)N[C@H]1CS[C@H](c2cccs2)CN(CC(=O)O)C1=O
inactive: outcome [1] | Potency [2] | Potency [3] | Potency [4] | Potency [5] | Potency [6] | Potency [7] | Potency [19] | outcome [8] | outcome [10] | Potency [11] | Potency [12] | Potency [13] | outcome [15] | Potency [16] | outcome [20] | Potency [17] | Potency [18]

CC(C)OC(=O)C(C(=O)OC(C)C)=C1SC=CS1
inactive: outcome [1] | Potency [2] | Potency [3] | Potency [4] | Potency [5] | Potency [6] | Potency [7] | Potency [19] | outcome [8] | Potency [11] | Potency [12] | Potency [13] | outcome [15] | Potency [16] | Potency [17] | Potency [18]
